Records with an inconclusive call do not appear. A number with no mark means an inactive call. The source made the active and inactive calls. Calls follow the shape of the dose curve; as a rule, active = well fitted activation curve with a large enough effect; inconclusive = small, poorly fitted or top-dose-only effect; inactive = flat fitted curve, though single readings scatter.
Assay: Primary redox qHTS assay for identification of artifact compounds. (AID 1845223);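 also: 0% = DMSO and 100% = reference compound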
Settings: Amplex Red/HRP redox cycling with DTT, fluorescence; series mostly up to 53.8 µM; redox activity (% of DA3003): at the top concentration
How it was run: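 Redox-cycling detection via DTT (250 uM final) oxidation coupled to Amplex Red (25 uM)/HRP (250 mU/mL) in HBSS. 15 min preincubation plus 30 min after DTT, room temperature. Ex/Em 525/598 nm; 4-parameter Hill fit against DMSO and 10 uM DA3003.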

Row | Compound | redox activity (% of DA3003) | Potency
1 | Cc1ccc(C(=O)Nc2ccc(Oc3cc4cnn(C)c4cc3-c3cn[nH]c3)c(F)c2)c(=O)n1-c1ccc(F)cc1 | -7.68% | 
2 | CCCOc1ccn2c(C(C)=O)cc(-c3ccccc3S(C)(=O)=O)c2c1 | 15.9% | 
3 | CC(=O)c1c(C)cc(O)cc1O[C@@H]1O[C@H](CO)[C@@H](O)[C@H](O)[C@H]1O | -16.8% | 
4 | Nc1nonc1C(=Nc1ccc(F)c(Cl)c1)NO | -2.42% | 
5 | COC(=O)C1C(CC(C)=O)C=CC(O)C12Oc1cc(C)cc(O)c1C2=O (centres undefined) | 15.4% | 
6 | C[C@@H](Nc1cc(NS(=O)(=O)N2CCC2)nc(SCc2cccc(F)c2F)n1)[C@@H](O)CO | -9.76% | 
7 | CC(=O)OC1C=C(C(=O)O)C2(CO)CCC(C)C(C)(CCc3ccoc3)C2C1 (centres undefined) | 4.91% [at 25.6 µM] | 
8 | O=C1C[C@@H](c2ccc(O)cc2)Oc2cc(O)ccc21 | -5.18% | 
9 | OCC1OC(Oc2cc(O)c3c(c2)OC(c2ccc(O)cc2)C(O)C3)C(O)C1O (centres undefined) | -8.7% [at 25.6 µM] | 
10 | CC1(C)C(O)CCC2(C)C1C(O)C=C1COC(=O)C12O (centres undefined) | -1.58% | 
11 | CC(C)c1nc(N(C)S(C)(=O)=O)nc(-c2ccc(F)cc2)c1/C=C/[C@@H](O)C[C@@H](O)CC(=O)O | -0.891% | 
12 | CC1=CC(=O)CC(C)(C)C1(O)CCC(C)O (centres undefined) | 2.11% | 
13 | COc1cc(N2CCC(N(C)C)CC2)ccc1Nc1ncc(Cl)c(Nc2ccccc2P(C)(C)=O)n1 | 14.5% | 
14 | C=C(C)[C@@H]1CC[C@](C)(O)[C@@H](OC(=O)c2ccccc2)C1 | -4.73% | 
15 | CC1CCC(=O)CC(O)C(O)CC(=O)O1 (centres undefined) | 17.3% | 
16 | C=C(C)C1CC2(CO)C(=CC1=O)CCC(O)C2C (centres undefined) | -16% | 
17 | C/C=C(\C)C(=O)O[C@@H](C)[C@H]1CC[C@]2(O)C3CCC4C[C@@H](OC5CC(OC)C(OC6CC(OC)C(OC7CC(OC)C(OC8OC(C)C(OC9OC(CO)C(O)C(O)C9O)C(OC)C8O)C(C)O7)C(C)O6)C(C)O5)CC[C@]4(C)C3[C@H](O)[C@@H](O)[C@]12C (some centres undefined) | 14% [at 11.5 µM] | 
18 | CCOc1ccc(-c2ccc(Cn3c(CC(C)(C)C(=O)O)c(SC(C)(C)C)c4cc(OCc5ccc(C)cn5)ccc43)cc2)cn1 |  | inactive
19 | CN1C(=O)N[C@@H](Cc2c[nH]c3c(Cl)cccc23)C1=O | -1.17% | 
20 | NCc1c[nH]c(=S)n1C1CCc2c(F)cc(F)cc2C1 (centres undefined) | -3.81% | 

Row | Compound | redox activity (% of DA3003) | Potency
21 | O=C(O)C[C@H](O)C[C@H](O)/C=C/c1c(C2CC2)nc2ccccc2c1-c1ccc(F)cc1 | 15.3% | 
22 | Cc1c(CN(C)C(=O)/C=C/c2cnc3c(c2)CCC(=O)N3)oc2ccccc12 | -1.28% | 
23 | NC(=O)c1ccc(OCC2NC(=O)C3CCCN3C2=O)cc1 (centres undefined) | -1.39% | 
24 | COC1C2=C(COC2=O)C2(C)CCCC(C)(CO)C2C1OC(=O)c1ccccc1 (centres undefined) | 10.4% [at 25.6 µM] | 
25 | CCC1CC2C(C)=CC3CCCCC3C2(C)C2(OC(=O)C(C)(O)OC2=O)O1 (centres undefined) | 12.2% | 
26 | CC1(C)CC[C@]2(C(=O)O[C@@H]3O[C@H](CO)[C@@H](O)[C@H](O)[C@H]3O)CC[C@]3(C)C(=CCC4[C@@]5(C)C[C@@H](O)[C@H](O)C(CO)(CO)C5CC[C@]43C)C2[C@@H]1O (some centres undefined) | -13.4% [at 25.6 µM] | 
27 | CC1(C)CCC[C@@]2(C)[C@H]1[C@H](O)C=C1COC(=O)[C@@]12O | 13.9% | 
28 | N#Cc1ccnc(N2C(=O)CC[C@H]2C(=O)N(c2cncc(F)c2)[C@H](C(=O)NC2CC(F)(F)C2)c2ccccc2Cl)c1 | 13.4% | 
29 | OCc1ccccc1O[C@@H]1O[C@H](CO)[C@@H](O)[C@H](O)[C@H]1O | -0.102% | 
30 | CC(C)(O)CNc1nc(Nc2ccnc(C(F)(F)F)c2)nc(-c2cccc(C(F)(F)F)n2)n1 | 4.9% [at 25.6 µM] | 
31 | CC1OC(OC2C(C)OC(OC3C(OC(=O)/C=C/c4ccc(O)cc4)C(CO)OC(OC4(COC(=O)/C=C/c5ccc(O)cc5)OC(CO)C(O)C4O)C3OC3OCC(O)(CO)C3O)C(O)C2O)C(O)C(O)C1O (centres undefined) | -13.7% [at 11.5 µM] | 
32 | CCc1nc(C(N)=O)c(Nc2ccc(N3CCC(N4CCN(C)CC4)CC3)c(OC)c2)nc1NC1CCOCC1 | -10.2% | 
33 | CC1C(=O)CC2C3C(O)CC(C(=O)O)C12CC3(C)C (centres undefined) | -9.49% | 
34 | CC(C)[C@@H](C)/C=C/[C@@H](C)[C@H]1CC[C@H]2C3=CC=C4C[C@@H](O)CC[C@]4(C)[C@H]3CC[C@]12C | -4.31% [at 25.6 µM] | 
35 | O=C1[C@H](O[C@@H]2O[C@H](CO)[C@@H](O)[C@H](O)[C@H]2O)Oc2ccccc2N1O | -11.2% | 
36 | CC(=O)O[C@@]1(C)C[C@@H](O)[C@]2(O)C=CO[C@@H](O[C@@H]3O[C@H](CO)[C@@H](O)[C@H](O)[C@H]3O)[C@@H]21 | -17% [at 25.6 µM] | 
37 | C[C@H]1[C@H](C)CC[C@]2(C(=O)O)CC[C@]3(C(=O)O)C(=CCC4[C@@]5(C)CC[C@H](O[C@@H]6O[C@H](C)[C@@H](O)[C@H](O)[C@H]6O)C(C)(C)C5CC[C@]43C)[C@H]12 (some centres undefined) | -9.52% [at 25.6 µM] | 
38 | CC(=O)N1CCN(NC(=O)c2ccc(F)cc2)CC1 | -5.82% | 
39 | N#CCc1ccc(O)cc1O[C@@H]1O[C@H](CO)[C@@H](O)[C@H](O)[C@H]1O | -10.7% | 
